Source: PubChem BioAssay (NCATS)
Some of the results follow. A call without a number means that no potency is given here. Results filed as inconclusive are left out. The source made the active and inactive calls. The call rests on the fitted dose curve; in most records, active means well fitted inhibition curve with a large enough effect; inconclusive means small, poorly fitted or top-dose-only effect; inactive means flat fitted curve, though single readings scatter.

These compounds were tested on NanoLuc luciferase (engineered Oplophorus gracilirostris luciferase) (assay: Biochemical NLuc saturation counterscreen for small molecule modulators of PMP22 gene expression - Nano-Glo assay (AID 1508638)). Settings: Secreted NLuc enzyme (filtered S16 cell medium), Nano-Glo luminescence; series mostly up to 57.5 µM.
Excerpt: Assay Provider: Jim Inglese Ph.D. National Center for Advancing Translational Science, National Institutes of Health, Rockville, MD CMT is a heterogeneous group of neurological disorders that affect approximately 1 in 2,500 people. In particular, the most common form of CMT, CMT1A is genetically linked to the duplication of the PMP22 gene which leads to Schwann cell overexpression, thus manifesting itself as a typical case of dose-sensitive diseases. To identify small molecule compounds that can mediate the expression of PMP22 we developed a phenotypic assay screening strategy by utilizing genome editing techniques to construct Schwann cell lines containing novel reporter technology to monitor the transcriptional or translational regulation of PMP22. For high sensitivity we use a bioluminescent reporter system embedded in the 3' UTR of the PMP22 gene (S16(c9) Pmp22-F2sN) to identify compounds that inhibit gene expression. […] We can further discriminate the effect of all transcriptionally active molecules on PMP22 translation or stability with an assay that incorporates a short NLuc peptide (HiBiT) at the C-terminus of expressed PMP22 (S16(f8) PMP22-HiBiT) allowing alpha complementation and luminescence detection of membrane-associated PMP22 protein. These assays were screened against the NCATS Sytravon Library Collection. Miniaturization of these assays to 1536-well plate format for quantitative high throughput screening (qHTS) yielded rich data sets immediately from the qHTS assay (S16(c9) Pmp22-F2sN), when compared with data from a cell viability assay (Cell TiterGlo) to identify compounds that decreased the output signals through cellular toxicity to streamline the selection process of actives for subsequent characterization using the HiBiT assay (S16(f8) PMP22-HiBiT).
Biochemical Promega Nano-Glo solution NLuc assay PROTOCOL TABLE (format as described by Inglese J, Shamu CE and Guy RK. 2007) SEQUENCE No. (e.g., 1, 2, 3, etc.); PARAMETER (e.g., Cells, Incubation, Reagent, etc.); VALUE and DESCRIPTION. 1. Reagent. Add 2 uL substrate per well into Greiner 1536-well white/solid bottom high base, medium binding plates. 2. Compounds. Library compounds and controls added at 23nL per well, transferred by Pin Tool. 3. Incubation. Incubate plates 5 min at ambient temperature. 4. Reagent. Add 2uL NLuc enzyme solution per well of Greiner 1536-well plates. 5. Incubation. Incubate plates at room temperature for 10 min., protect from light. 6. Detector. FLuc luminescence measured using CCD-based camera (Viewlux). NOTES (numbers refer to Sequence numbers above; values are from representative experiments) 1. Freshly prepared Nano-Glo Luciferase Assay System reagent per Promega instructions, product N1120, and filtered through […]. 4. Enzyme was obtained by filtering media of S16 cells expressing secreted NLuc (Inglese et al. 2014) grown to 80-90% confluency in DMEM High Glucose, No Phenol Red media + 10% heat inactivated FBS + 1% Pen/Strep supplemented media6. Luminescence Read (Fluc): Clear filter; Exposure = 10 sec, Gain = High, Speed = Slow, Binning = 2X 6. Luminescence Read (Nluc): Clear filter; Exposure = 1 sec, Gain = High, Speed = Slow, Binning = 2X REFERENCES: 1. Inglese J, Shamu CE and Guy RK, Reporting data from high throughput screening of small molecule libraries, Nature Chemical Biology, 2007, 3(8): 438-441. doi.org/10.1038/nchembio0807-438 2. Yasgar A, Shinn P, Jadhav A, Auld DS, Michael S, Zheng W, Austin CP, Inglese J and Simeonov A, Compound Management for Quantitative High-Throughput Screening. J. Assoc. Lab. Auto., 2008, 13: 79-89. doi: 10.1016/j.jala.2007.12.004 3. Inglese, J., Dranchak, P., Moran, J. J., Jang, S. W., Srinivasan, R., Santiago, Y., Zhang, L., Guha, R., Martinez, N., MacArthur, R., Cost, G. J., and Svaren, J. (2014) Genome editing-enabled HTS assays expand drug target pathways for Charcot-Marie-tooth disease, ACS Chem Biol 9, 2594-2602.
Potency means the concentration at half of the fitted maximal effect.

Row | Structure (SMILES) | Potency
1 | CCOCCCNC(=O)c1c(NC(=O)c2nc(SC)ncc2Cl)sc2c1CCCC2 | inactive
2 | Cc1ccc(NC(=O)c2nc(S(=O)(=O)Cc3cccc(C)c3)ncc2Cl)cc1 | inactive
3 | COc1ccc(CCNC(=O)c2cc(=O)c3c(C)cc(C)cc3o2)cc1OC | 0.343 µM (active)
4 | COc1ccccc1Nc1c2c(nc3ccc(NC(=O)/C=C/c4cc(OC)c(OC)c(OC)c4)cc13)CCCC2 | 4.32 µM (active)
5 | Cc1ccc(C)n1-c1nnc(N2CCC(C(=O)NCc3ccccc3Cl)CC2)s1 | inactive
6 | Cc1ccc(OCCSc2nc3ccc(NC(=O)COc4ccc(C)cc4)cc3s2)cc1 | inactive
7 | CCOC(=O)c1c(C)[nH]c(CCC(=O)NCCCN2CCN(c3cccc(Cl)c3)CC2)c1C | inactive
8 | CC(=O)N1CCCc2cc(S(=O)(=O)N3CCCC(C(=O)N4CCN(c5cccc(Cl)c5)CC4)C3)ccc21 (stereo not given) | inactive
9 | COc1ccc(-c2onc(C)c2C)cc1S(=O)(=O)NCC1CCN(Cc2cccc(F)c2)CC1 | inactive
10 | CCc1ccc(C2CC(=O)c3c([nH]c(C(=O)OCc4ccc(C)cc4)c3C)C2)cc1 (stereo not given) | inactive
11 | O=C(c1ccc2c(c1)N(Cc1ccc(F)cc1)C(=O)c1ccccc1S2(=O)=O)N1CCN(c2ccccn2)CC1 | 3.43 µM (active)
12 | CCC1CCCCN1CCCNC(=O)c1cc2c(Cl)nc3ccccc3c2s1 (stereo not given) | inactive
13 | CCOc1ccc(NC(=O)c2c(NC(=O)Cc3ccccc3)sc3c2CCC(C)C3)cc1 (stereo not given) | inactive
14 | O=C(c1ccc(C(F)(F)F)cc1)N1CCC(c2nc(-c3ccc(S(=O)(=O)N4CCCC4)cc3)no2)CC1 | inactive
15 | CCC1=Nc2cc(C(=O)NCCCOC(C)C)ccc2Sc2ccc(C)cc21 | inactive
16 | CCOC(=O)c1c(C)[nH]c(CCC(=O)NCCCN2CCN(c3cc(C)ccc3C)CC2)c1C | inactive
17 | Cc1cccc(Nc2cc(C)nc(-n3nc(C)cc3C)n2)c1 | 6.11 µM (active)
18 | CCCS(=O)(=O)c1ncc(Cl)c(C(=O)Nc2scc(-c3ccccc3)c2C(=O)OCC)n1 | inactive
19 | CCOC(=O)c1ccc(NC(=O)CSc2nc3c([nH]c4ccccc43)c(=O)n2C)cc1 | inactive
20 | CCCCOc1ccc(CN2C(=O)C(=O)c3cc(Br)cc(C)c32)cc1OC | inactive
21 | Cc1cc(OCC(=O)NCC2(N(C)C)CCCCC2)cc(C)c1Cl | inactive
22 | Cc1ccc(CCNC(=O)C2CCN(c3nnc(-n4cccc4CNc4ccc(C)cc4)s3)CC2)cc1 | inactive
23 | Cc1nnc(SCC(=O)NCc2ccccc2Cl)c2nn(-c3ccccc3)c(C)c12 | inactive
24 | CC(C)(C)c1ccc(C(=O)NCC(c2ccco2)S(=O)(=O)c2ccc(F)cc2)cc1 (stereo not given) | inactive
25 | CCCn1c2ccccc2c2cnn(CC(=O)NCC3CCN(Cc4ccc(C)cc4)CC3)c(=O)c21 | inactive
